Data taken from PubChem BioAssay AID1851 (National Center for Advancing Translational Sciences (NCATS), 2009).
Values joined by “and” are separate entries in the source; they are usually repeats but may differ in a detail not shown here. Equal values may be shown once. Among all 16,000 compounds or so, about 5,700 (36%) were called active. Inconclusive results (about 24%) are left out. The call rests on the fitted dose curve; in most records, active means well fitted curve in the direction sought with a large enough effect; inconclusive means small, poorly fitted or top-dose-only effect, or effect the other way; inactive means no such curve, though single readings can be large or run the other way. The list shows a part of the results.

Target: Cytochrome P450 1A2 (Homo sapiens) (UniProt P05177)
Sequence (P05177 whole entry, looked up): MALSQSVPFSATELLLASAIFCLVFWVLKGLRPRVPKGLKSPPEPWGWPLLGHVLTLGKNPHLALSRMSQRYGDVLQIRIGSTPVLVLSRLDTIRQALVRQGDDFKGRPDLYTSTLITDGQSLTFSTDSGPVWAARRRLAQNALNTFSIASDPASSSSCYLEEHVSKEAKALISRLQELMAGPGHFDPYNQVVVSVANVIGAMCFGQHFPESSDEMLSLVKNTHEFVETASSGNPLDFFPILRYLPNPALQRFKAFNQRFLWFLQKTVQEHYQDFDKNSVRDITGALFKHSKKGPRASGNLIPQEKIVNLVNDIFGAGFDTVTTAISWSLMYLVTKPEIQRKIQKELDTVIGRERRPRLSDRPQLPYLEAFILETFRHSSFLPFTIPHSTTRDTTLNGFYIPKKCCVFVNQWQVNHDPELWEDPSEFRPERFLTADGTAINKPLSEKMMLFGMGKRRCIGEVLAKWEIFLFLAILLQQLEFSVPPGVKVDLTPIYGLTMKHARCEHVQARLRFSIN
Test: Cytochrome panel assay with activity outcomes
Conditions: recombinant CYP, pro-luciferin dealkylation, luminescence, p450-cyp1a2; series mostly up to 57.1 µM; activity, negative = inhibition: at the top concentration
Method: The P450 gene superfamily is involved in the metabolism and clearance of xenobiotics. This assay used various human CYP P450 isozymes to measure the dealkylation of various pro-luciferin substrates to luciferin. The luciferin is then measured by luminescence after the addition of a luciferase detection reagent. Pro-luciferin substrate concentration in the assay was equal to its KM for its CYP P450 isozyme. Inhibitors and some substrates limit the production of luciferin, and decrease measured luminescence.
NCGC Assay Protocol Summary:
1, Reagent, 2 uL, Isozyme and Pro-Luciferin
2, Library compounds, 23 nl, 40 uM to 0.24 nM dilution series
3, Controls, 23 nl, Isozyme specific inhibitor
4, Reagent, 2 uL, NADPH regeneration solution
5, Incubation time, 60 min, Isozyme specific temperature
6, Reagent, 4ul, Detection reagent
7, Incubation time, 20 min, Isozyme specific temperature
8, Detection, 1 sec, ViewLux luminescent read
The luciferase-based P450-GloTM Screening Systems were obtained from Promega (Madison, WI) for CYP 1A2 (V9770), CYP 2C9 (V9790), CYP2 C19 (V9880), CYP 2D6 (V9890), and CYP 3A4 Luciferin-PPXE (V9910) and were adapted for 1,536-well microplates and an automated protocol. The control compounds furafylline for 1A2 (F124), sulfaphenazole for CYP 2C9 (S0758), ketoconazole for CYP 2C19 (K1003), quinidine for 2D6 (Q3625), and ketoconazole for 3A4 (K1003) were purchased from Sigma Aldrich (St. Louis, MO). Recombinant P450 enzymes were obtained from baculovirus constructs expressed in insect cells (BD/Gentest).
Medium-binding white solid Kalypsys plates used. Mixtures kept on ice. 1A2: 10 nM 1A2, 100 uM Luc-ME, 100 mM KPO4; 2C9: 10 nM 2C9, 100 uM Luc-H, 25 mM KPO4; 2C19: 5 nM 2C19, 10 uM Luc-H EGE, 50 mM KPO4; 2D6: 5 nM 2D6, 30 uM Luc-ME EGE, 100 mM KPO4; 3A4: 10 nM, 25 uM Luc-PPXE. All amounts are reflected in their final concentration, working concentration is 2x.
NADPH regeneration solution: 1.3 mM NADP+, 3.3 mM glucose-6-phosphate, 3.3 mM MgCl2, 0.4 U/mL glucose-6-phosphate dehydrogenase for all isozymes, 200 mM KPO4 for 3A4. Mixture prepared at RT but kept on ice during automated run.
RT incubation in auxilliary plate hotel for 1A2, 2D6, and 3A4; 37C for 2C9 and 2C19.
Keywords: P450, CYP1A2, CYP2C19, CYP2C9, CYP2D6, CYP3A4, Luciferase, MLSMR, MLSCN, NIH Roadmap, qHTS, NCGC
On the % scale 0 is the no-effect control and ±100 the full control effect.

Structure (SMILES)	activity, negative = inhibition	AC50
CC(=O)OCC1=C(C(=O)[O-])N2C(=O)[C@@H](NC(=O)CCC[C@@H](N)C(=O)[O-])[C@@H]2SC1.[Zn+2]	-8.72% (inactive)	
N[C@@H](CSC1c2ccccc2-c2ccccc21)C(=O)O		2.51 µM (active)
CCN1C[C@]2(C)CC[C@H](OC)[C@@]34[C@@H]2[C@H](OC(C)=O)[C@]2(OCO[C@@]25C[C@@H](OC)[C@@H]2C[C@@]3(O)[C@H]5[C@@H]2OC)[C@H]14	-3.74% [at 25.6 µM] (inactive)	
O=C(Oc1ccccc1)N1CCC2(CCCN(Cc3ccccc3)C2)CC1	-22.8% (inactive)	
O=C(O)C[O][Sb][O]CC(=O)O	-7.83% [at 2.29 µM] (inactive)	
N[C@H](Cc1o[nH]c(=O)c1Cl)C(=O)O	-9.1% (inactive)	
CCCN1CCc2cc(O)cc3c2[C@H]1Cc1ccc(O)c(O)c1-3		12.6 µM (active)
Nc1nc(N)c(N=Nc2ccc([As](=O)(O)O)cc2)c(=O)[nH]1	-14.9% [at 2.29 µM] (inactive)	
Cc1nccc2c1[nH]c1ccccc12		1.26 µM (active) and 631 nM (active)
NO	-18.7% (inactive)	
Oc1ccc2[nH]cc(CCCCN3CC=C(c4ccccc4)CC3)c2c1		31.6 µM (active)
CCOP(=O)(CN(CC)CCNP(=O)(OCC)OCC)OCC	27.4% (inactive)	
c1ccc(CN2CCC3(CCNCC3)CC2)cc1	-13.6% (inactive)	
N=C(N)c1ccc(-c2ccc(-c3ccc(C(=N)N)cc3)o2)cc1	-1.35% [at 11.4 µM] (inactive)	
CC[C@]1(C2=NCCN2)Cc2ccccc2O1	-6.04% (inactive)	
Cc1c(C(=O)c2ccc3ccccc3c2)c2cccc3c2n1[C@H](CN1CCOCC1)CO3	-21.2% (inactive)	
C[C@@H]1O[C@H](O[C@@H]2CC[C@@]3(C=O)[C@H]4CC[C@@]5(C)[C@@H](C6=CC(=O)OC6)CC[C@@]5(O)[C@@H]4CC[C@]3(O)C2)C[C@H](O)[C@@H]1O	-3.45% [at 25.6 µM] (inactive)	
COC(=O)C[C@](O)(CCCC(C)(C)O)C(=O)O[C@@H]1C(OC)=C[C@]23CCCN2CCc2cc4c(cc2[C@H]13)OCO4	-9.9% (inactive)	
O=C1Nc2ccc(I)cc2/C1=C/c1cc(Br)c(O)c(Br)c1		0.794 µM (active)
Cc1c([C@@H](C)[C@H]2NC[C@H](C)C[C@@H]2O)ccc2c1C[C@@H]1[C@H]2CC=C2C[C@@H](O)CC[C@@]21C	1.34% [at 2.29 µM] (inactive)	
O=[N+]([O-])c1ccc(N2CCNCC2)cc1NCC1CCCO1 (stereo not given)		1.41 µM (active)
CC(C)[C@H](CO)Nc1nc(Nc2cccc(Cl)c2)c2ncn(C(C)C)c2n1		0.316 µM (active)
CN1CCc2cccc(Cl)c2CC1	-19.4% (inactive)	

Structure (SMILES)	activity, negative = inhibition	AC50
COC(=O)[C@@H](N)CCCN=C(N)N[N+](=O)[O-]	-23.3% (inactive)	
Cc1ccc(S(=O)(=O)N[C@@H](CCCCN)C(=O)CCl)cc1	3.11% (inactive)	
O=P(c1ccccc1)(c1ccccc1)N1CC2(CC2)CC(O)(c2ccccc2)C1 (stereo not given)	-19.7% (inactive)	
C[C@@H]1C(=O)O[C@@H]2C[C@]34[C@H]5C[C@@H](C(C)(C)C)[C@@]36[C@@H](OC(=O)[C@@H]6O)O[C@@]4(C(=O)O5)[C@@]12O	-6.3% [at 25.6 µM] (inactive)	
CN1[C@@H]2CCC[C@H]1CC(=O)C2		inactive
CN1CCCC2(CCN(C(=O)c3ccncc3)CC2)C1	-14% (inactive)	
CC(C)(C)NC[C@H](O)c1ccccc1Cl	-1.39% (inactive)	
O=C(O)C[C@H]1NCc2cc3ccccc3nc21	-4.93% [at 2.29 µM] (inactive)	
COc1cc(C=C(C#N)C#N)cc(O)c1O		12.6 µM (active)
CCCC[N+]12CCC(CC1)C(C(=O)c1cccs1)C2 (stereo not given)	1.98% (inactive)	
CC(C)C(=O)CP(=O)(O)O	-6.25% [at 11.4 µM] (inactive)	
N[C@@H](CP(=O)(O)O)C(=O)O	-12.6% [at 11.4 µM] (inactive)	
CC(=NCc1ccco1)c1c(O)n(-c2ccccc2)c(=O)[nH]c1=O		22.4 µM (active)
O=C(O)C(O)(c1ccc(-c2ccccc2)cc1)c1ccc(-c2ccccc2)cc1	-16.4% [at 11.4 µM] (inactive)	
CSCC[C@@H](N)P(C)(=O)O	-11% [at 11.4 µM] (inactive)	
Nc1nc(N)c2nc(CNc3ccc(C(=O)N[C@H](CCC(=O)O)C(=O)O)cc3)cnc2n1	-19.4% (inactive)	
Ic1cncc(OC[C@@H]2CCN2)c1		0.398 µM (active)
c1ccc2nc(N3CCNCC3)ccc2c1		1.58 µM (active) and 1.26 µM (active) and 251 nM (active)
CN1CCN(c2ccc3ccccc3n2)CC1		10 µM (active) and 3.16 µM (active)
CC(=O)O[C@H]1CC[C@@]2(C)C(=CC[C@@H]3[C@H]2CC[C@]2(C)C(=O)CC[C@H]32)C1	-16.8% [at 25.6 µM] (inactive)	
O=C(O)[C@@H](Br)[C@H](Br)C(=O)O	5.86% [at 11.4 µM] (inactive)	
O=c1[nH]c(=O)n(CCC2=CCCCC2)c(O)c1C=Nc1cccc(F)c1	-0.302% (inactive)	
